# Laboratory results from PubChem BioAssay (NCATS).
# Where “and” joins values, the source holds several entries; their conditions need not be identical. Equal entries are not always repeated. Records with an inconclusive call do not appear. A call without a number means that no potency is given here. Calls of active or inactive are those of the source. Unless noted, calls follow the shape of the full dose curve.
# Columns and labels:
# [1] = Cell Viability - N2a (AID 540; active = well fitted curve in the direction sought with a large enough effect; an effect the other way counts as inactive or inconclusive; also: nearly all actives have a fitted effect of over 45% in size; also: potency is read from the fitted curve at half-maximal effect); settings: N2a mouse neuroblastoma cell viability; activity change, negative = cytotoxicity: at 92.2 µM (top of the series)
# In short: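 Mouse neuroblastoma N2a cells (1500/well) were preincubated 5 hr at 37 °C, then exposed to compounds for 40 hr at 37 °C in complete medium. Viability was read as intracellular ATP by CellTiter-Glo luminescence; AC50 from Hill fits.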
# [2] = Cell Viability - H-4-II-E (AID 543; active = well fitted curve in the direction sought with a large enough effect; an effect the other way counts as inactive or inconclusive; also: nearly all actives have a fitted effect of over 35% in size; also: potency is read from the fitted curve at half-maximal effect); settings: H-4-II-E rat hepatoma viability; series mostly up to 92.2 µM
# In short: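 Rat hepatoma H-4-II-E cells (1500/well) were plated, incubated 5 hr at 37 °C, then exposed to compounds for 40 hr at 37 °C. Cellular ATP was read by CellTiter-Glo luminescence; AC50 came from Hill-equation fits of concentration-response data.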
# [3] = biological target: Bile acid receptor (Homo sapiens) (UniProt Q96RI1); test: qHTS assay for small molecule agonists of farnesoid X receptor signaling (AID 588527); settings: HEK293T FXR-UAS-bla, beta-lactamase ratio, 16 h; stronger effect = higher value
# In short: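 Read-out: beta-lactamase reporter fluorescence with CCF4 substrate in GeneBLAzer FXR-UAS-bla HEK293T cells, after 16 h compound exposure at 37 C. Response scaled between DMSO basal (0%) and chenodeoxycholic acid at 100 uM (100%).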
# [4] = biological target: Glucocorticoid receptor (Homo sapiens) (UniProt P04150); test: qHTS assay for small molecule agonists of glucocorticoid receptor signaling (AID 588532; active = well fitted curve in the direction sought with a large enough effect in the signal ratio, with a control signal flat; the % refers to the signal ratio); settings: HeLa MMTV-bla, beta-lactamase ratio, agonist, 18 h; stronger effect = higher value; percent of dexamethasone control, DMSO zero
# In short: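 Cells were plated and rested 3-5 h at 37 C, compounds were added in titration and incubated 18 h, then CCF4 substrate was loaded for 2 h at RT before reading blue/green fluorescence. EC50 came from Hill-equation fitting.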
# [5] = biological target: Vitamin D3 receptor (Homo sapiens) (UniProt P11473); test: qHTS assay for small molecule antagonists of vitamin D receptor signaling (AID 588541); settings: HEK293T VDR-UAS-bla, beta-lactamase ratio, antagonist mode; series mostly up to 76.7 µM;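 also: receptor activated by calcitriol during compound treatment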
# In short: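 VDR-UAS-bla HEK293T cells in 2% charcoal-stripped FBS were stimulated with 1-alpha,25-dihydroxyvitamin D3 (3 nM final) plus compound for 16 h at 37 C. The beta-lactamase CCF4 readout was normalized to 50 nM agonist and DMSO, and Hill fits gave IC50.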
# [6] = qHTS assay for small molecule agonists of the antioxidant response element (ARE) signaling pathway (AID 651741; active = well fitted activation curve with a large enough effect in the signal ratio; the % refers to the signal ratio; also: potency is read from the fitted curve at half-maximal effect); settings: HepG2 ARE-bla reporter, beta-lactamase FRET ratio, 16 h; series mostly up to 96 µM
# In short: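 HepG2 ARE-bla cells plated at 2,000 cells/well and incubated 5 h at 37 C/5% CO2 received 23 nL compound in DMSO. After 16 h at 37 C, LiveBLAzer B/G FRET substrate was applied for 2 h at room temperature and fluorescence read.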
# [7] = qHTS assay for small molecule disruptors of the mitochondrial membrane potential - 1 hr assay (AID 651754); settings: series mostly up to 92.2 µM; also: nearly all actives have a fitted effect of over 35% in size; also: potency is read from the fitted curve at half-maximal effect
# In short: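 HepG2 cells, attached overnight at 37C, were exposed to compound or DMSO vehicle for 1 hr at 37C, 5% CO2, then stained with Mito-MPS dye for 30 min. Red aggregate versus green monomer fluorescence reports membrane potential.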
# [8] = Cell Viability - SK-N-SH (AID 435); settings: SK-N-SH neuroblastoma cell viability qHTS; also: potency is read from the fitted curve at half-maximal effect
# In short: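 qHTS cytotoxicity: CellTiter-Glo ATP luminescence after 40 h compound exposure of human neuroblastoma SK-N-SH cells at 37 °C. AC50 derived by Hill-equation fitting, with DMSO as basal and 100 uM tamoxifen as full inhibition.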
# [9] = Cellular Toxicity (caspase-3) Jurkat (AID 655; active = well fitted curve in the direction sought with a large enough effect; an effect the other way counts as inactive or inconclusive;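 also: cells exposed to compound for 16 h at 37 °C before reading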); settings: Jurkat caspase-3 activation, luminescence; caspase-3 activation: at 92.2 µM (top of the series), DMSO = 0%, tamoxifen = 100%
# In short: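 Luminescent Caspase-Glo 3/7 read-out (20 min, room temperature) after 16 h compound treatment at 37 C of 5000 Jurkat cells per well. AC50 derived by Hill-equation fitting, scaled between DMSO basal and 100 uM tamoxifen stimulation.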
# [10] = biological target: Estrogen receptor (Homo sapiens) (UniProt P03372); test: qHTS assay for small molecule antagonists of estrogen receptor alpha signaling (AID 588513; active = well fitted curve in the direction sought with a large enough effect in the signal ratio, with a control signal flat, not every such curve was filed as active; the % refers to the signal ratio); settings: ER-alpha-UAS-bla HEK293, beta-lactamase ratio, antagonist mode; series mostly up to 76.9 µM
# In short: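 Antagonist mode: inhibition of 0.5 nM 17-beta-estradiol-driven beta-lactamase reporter in HEK 293 ER-alpha-UAS-bla cells, 18 h at 37C, CCF4 readout after 2 h at RT. Normalised to estradiol and DMSO; titration fitted to Hill.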
# [11] = biological target: Estrogen receptor (Homo sapiens) (UniProt P03372); test: qHTS assay for small molecule agonists of estrogen receptor alpha signaling (AID 588514); settings: ER-alpha-UAS-bla HEK293, beta-lactamase ratio, 18 h; series mostly up to 76.8 µM; also: nearly all actives have a fitted effect of over 70% in size
# In short: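 ER-alpha-UAS-bla GripTite HEK 293 cells in medium with 2% charcoal/dextran-treated FBS were treated with compound titrations at 37 C for 18 hrs; beta-lactamase reporter read by CCF4 fluorescence after 2 hrs at RT.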
# [12] = biological target: Glucocorticoid receptor (Homo sapiens) (UniProt P04150); test: qHTS assay for small molecule antagonists of glucocorticoid receptor signaling (AID 588533; active = well fitted inhibition curve with a large enough effect in the signal ratio, with a control signal flat, not every such curve was filed as active; the % refers to the signal ratio); settings: HeLa MMTV-bla, GRE beta-lactamase ratio, antagonist mode, 18 h; series mostly up to 76.8 µM
# In short: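 Antagonist-mode qHTS: compound titrations added to GRE-bla HeLa cells, then dexamethasone 2 nM final; 18 h, 37 C. CCF4 FRET fluorescence normalized to dexamethasone and DMSO; IC50 from Hill fit.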
# [13] = biological target: Peroxisome proliferator-activated receptor delta (Homo sapiens) (UniProt Q03181); test: qHTS assay for small molecule agonists of peroxisome proliferator-activated receptor delta signaling (AID 588534); settings: HEK293T PPARdelta-UAS-bla, beta-lactamase ratio, 18 h; series mostly up to 76.7 µM
# In short: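 Cell-based beta-lactamase reporter assay run in agonist mode: cells seeded and incubated 5 hrs at 37 C, compounds added and incubated 18 hrs at 37 C. CCF4 dye fluorescence read after 2 hrs at RT; EC50 and efficacy from Hill fits.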
# [14] = qHTS assay for small molecule antagonists of peroxisome proliferator-activated receptor delta signaling (AID 588535); settings: HEK293T PPARd-UAS-bla, beta-lactamase FRET ratio, 18 h; 460 nm channel;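 also: cells co-treated with a PPAR-delta agonist as stimulator during compound exposure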
# In short: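 Cells were seeded at 4000 per well in assay medium containing 2% charcoal/dextran FBS and held 5 hrs at 37 C. Compounds were then added for 18 hrs. CCF4 substrate was applied for 2 hrs at room temperature before fluorescence reading.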
# [15] = Cell Viability - SH-SY5Y (AID 544; active = well fitted curve in the direction sought with a large enough effect; an effect the other way counts as inactive or inconclusive; also: nearly all actives have a fitted effect of over 55% in size); settings: SH-SY5Y neuroblastoma cell viability; viability change, negative = cytotoxic: at 92.2 µM (top of the series)
# In short: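 Human neuroblastoma SH-SY5Y cells (1500/well) in complete medium were exposed to compounds for 40 hr at 37 °C; intracellular ATP was then quantified by CellTiter-Glo luminescence after 20 min at room temperature. AC50 came from Hill-equation concentration-response fits.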
# [16] = biological target: Retinoic acid receptor RXR-alpha (Homo sapiens) (UniProt P19793); test: qHTS assay for small molecule agonists of retinoid X receptor alpha signaling (AID 588544); settings: HEK293T RXRa-UAS-bla, beta-lactamase reporter, 18 h; series mostly up to 76.7 µM
# [17] = biological target: Bile acid receptor (Homo sapiens) (UniProt Q96RI1); test: qHTS assay for small molecule antagonists of farnesoid X receptor signaling (AID 588526); settings: HEK293T FXR-UAS-bla, beta-lactamase ratio, antagonist mode; series mostly up to 76.7 µM
# In short: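 Antagonist mode: titrated compounds tested against chenodeoxycholic acid stimulation (normalized to 50 uM CDCA and DMSO) in GeneBLAzer HEK293T cells for 16 h. Beta-lactamase read by CCF4 fluorescence; IC50 from Hill fits.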
# [18] = Cell Viability - NIH 3T3 (AID 541; active = well fitted curve in the direction sought with a large enough effect; an effect the other way counts as inactive or inconclusive; also: nearly all actives have a fitted effect of over 25% in size); settings: NIH 3T3 cell viability, qHTS; activity change, negative = cytotoxicity: at 92.2 µM (top of the series)
# In short: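 NIH 3T3 mouse embryo fibroblasts (1000 cells/well) were plated in complete medium and treated with compound for 40 hr at 37 °C. Viability was read as intracellular ATP by CellTiter-Glo luminescence; AC50 values came from Hill-equation fits of concentration-response data.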
# [19] = biological target: Peroxisome proliferator-activated receptor gamma (Homo sapiens) (UniProt P37231); test: qHTS assay for small molecule antagonists of peroxisome proliferator-activated receptor gamma signaling (AID 588537; active = well fitted inhibition curve with a large enough effect in the signal ratio, with a control signal flat, not every such curve was filed as active; the % refers to the signal ratio;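 also: reporter cells co-stimulated with 50 nM rosiglitazone agonist during compound treatment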); settings: HEK293 PPARg-UAS-bla, beta-lactamase ratio, antagonist mode; series mostly up to 76.8 µM
# In short: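 Step one: plate 3000 HEK293 UAS-bla cells per well in medium with 1% stripped serum and hold 6-6.5 h at 37 C. Step two: add compound and 50 nM agonist for 16 h. Step three: CCF4 loading, fluorescence read.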
# Chain of Retinoic acid receptor RXR-alpha (Homo sapiens) (P19793 whole entry, looked up): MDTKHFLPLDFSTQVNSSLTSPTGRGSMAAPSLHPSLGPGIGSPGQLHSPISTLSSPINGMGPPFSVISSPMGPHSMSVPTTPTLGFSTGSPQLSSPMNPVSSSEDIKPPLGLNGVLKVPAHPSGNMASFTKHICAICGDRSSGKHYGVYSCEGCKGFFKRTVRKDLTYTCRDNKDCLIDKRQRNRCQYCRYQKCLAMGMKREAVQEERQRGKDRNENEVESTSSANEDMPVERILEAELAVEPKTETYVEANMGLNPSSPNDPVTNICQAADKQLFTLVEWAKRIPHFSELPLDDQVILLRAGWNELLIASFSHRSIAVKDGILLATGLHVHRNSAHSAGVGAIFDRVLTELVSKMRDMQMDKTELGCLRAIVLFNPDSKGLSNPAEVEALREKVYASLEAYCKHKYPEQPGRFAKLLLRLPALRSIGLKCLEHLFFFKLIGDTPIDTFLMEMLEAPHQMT
# Chain of Peroxisome proliferator-activated receptor gamma (Homo sapiens) (P37231 whole entry, looked up): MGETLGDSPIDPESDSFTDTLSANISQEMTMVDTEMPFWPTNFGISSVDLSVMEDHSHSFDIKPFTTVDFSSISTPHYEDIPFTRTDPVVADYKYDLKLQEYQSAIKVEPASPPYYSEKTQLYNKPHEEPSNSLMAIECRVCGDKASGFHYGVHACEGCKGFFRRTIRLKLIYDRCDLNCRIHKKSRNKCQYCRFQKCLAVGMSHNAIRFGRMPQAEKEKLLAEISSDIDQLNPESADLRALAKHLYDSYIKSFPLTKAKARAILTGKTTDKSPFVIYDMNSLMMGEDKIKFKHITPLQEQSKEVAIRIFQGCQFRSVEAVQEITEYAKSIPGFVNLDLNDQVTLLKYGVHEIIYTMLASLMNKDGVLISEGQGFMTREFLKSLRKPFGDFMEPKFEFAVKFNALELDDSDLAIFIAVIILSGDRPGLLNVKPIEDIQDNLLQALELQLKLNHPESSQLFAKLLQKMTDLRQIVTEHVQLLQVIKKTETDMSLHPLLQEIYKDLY
# Chain of Bile acid receptor (Homo sapiens) (Q96RI1 whole entry, looked up): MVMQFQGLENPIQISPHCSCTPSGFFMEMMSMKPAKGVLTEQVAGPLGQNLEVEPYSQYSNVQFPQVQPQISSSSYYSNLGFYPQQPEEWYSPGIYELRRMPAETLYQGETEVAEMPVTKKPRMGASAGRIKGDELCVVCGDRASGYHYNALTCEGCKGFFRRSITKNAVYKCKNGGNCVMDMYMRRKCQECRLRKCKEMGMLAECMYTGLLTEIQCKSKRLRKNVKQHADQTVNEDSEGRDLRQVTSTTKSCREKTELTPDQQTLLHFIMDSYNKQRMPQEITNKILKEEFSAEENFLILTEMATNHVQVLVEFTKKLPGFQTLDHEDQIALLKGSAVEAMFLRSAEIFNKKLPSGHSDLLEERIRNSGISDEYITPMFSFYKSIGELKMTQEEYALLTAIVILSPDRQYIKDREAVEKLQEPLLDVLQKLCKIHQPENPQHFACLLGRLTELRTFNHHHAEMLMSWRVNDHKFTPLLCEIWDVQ
# Chain of Estrogen receptor (Homo sapiens) (P03372 whole entry, looked up): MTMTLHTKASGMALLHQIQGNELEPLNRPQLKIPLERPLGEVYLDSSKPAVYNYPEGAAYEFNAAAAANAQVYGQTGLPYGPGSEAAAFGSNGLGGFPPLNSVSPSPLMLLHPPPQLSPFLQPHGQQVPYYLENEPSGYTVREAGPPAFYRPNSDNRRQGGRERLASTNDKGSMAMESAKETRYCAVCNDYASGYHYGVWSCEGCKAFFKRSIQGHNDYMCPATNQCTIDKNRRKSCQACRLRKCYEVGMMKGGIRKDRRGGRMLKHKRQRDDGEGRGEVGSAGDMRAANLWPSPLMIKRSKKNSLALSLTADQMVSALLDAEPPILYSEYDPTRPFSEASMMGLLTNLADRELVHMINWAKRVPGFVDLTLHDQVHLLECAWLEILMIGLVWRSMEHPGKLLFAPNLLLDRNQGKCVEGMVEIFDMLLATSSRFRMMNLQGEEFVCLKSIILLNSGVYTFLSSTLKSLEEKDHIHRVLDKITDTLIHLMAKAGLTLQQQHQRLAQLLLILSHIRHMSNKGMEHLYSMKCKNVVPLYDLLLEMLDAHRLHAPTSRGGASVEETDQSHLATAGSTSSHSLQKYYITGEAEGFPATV
# Chain of Glucocorticoid receptor (Homo sapiens) (P04150 whole entry, looked up): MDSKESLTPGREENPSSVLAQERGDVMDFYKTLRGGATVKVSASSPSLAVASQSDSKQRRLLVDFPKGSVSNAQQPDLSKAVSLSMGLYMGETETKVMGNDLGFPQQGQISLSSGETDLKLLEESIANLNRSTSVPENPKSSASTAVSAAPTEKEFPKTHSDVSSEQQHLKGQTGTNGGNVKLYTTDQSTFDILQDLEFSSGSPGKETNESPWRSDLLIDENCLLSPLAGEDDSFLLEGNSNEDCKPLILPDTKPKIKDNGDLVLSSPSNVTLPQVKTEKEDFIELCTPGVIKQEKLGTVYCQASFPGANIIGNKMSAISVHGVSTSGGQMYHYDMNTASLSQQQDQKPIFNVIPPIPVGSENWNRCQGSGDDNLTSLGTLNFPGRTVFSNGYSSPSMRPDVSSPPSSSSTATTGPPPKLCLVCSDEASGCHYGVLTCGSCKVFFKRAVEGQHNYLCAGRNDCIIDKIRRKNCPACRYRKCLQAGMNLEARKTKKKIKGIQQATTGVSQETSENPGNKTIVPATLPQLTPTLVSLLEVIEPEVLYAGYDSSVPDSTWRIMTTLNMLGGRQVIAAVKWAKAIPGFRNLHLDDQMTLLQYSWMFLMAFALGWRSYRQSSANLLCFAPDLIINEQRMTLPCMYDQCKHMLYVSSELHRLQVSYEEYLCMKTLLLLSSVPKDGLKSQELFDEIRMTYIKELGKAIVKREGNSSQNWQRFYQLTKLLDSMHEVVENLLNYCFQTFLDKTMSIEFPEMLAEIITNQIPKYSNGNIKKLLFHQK
# Chain of Peroxisome proliferator-activated receptor delta (Homo sapiens) (Q03181 whole entry, looked up): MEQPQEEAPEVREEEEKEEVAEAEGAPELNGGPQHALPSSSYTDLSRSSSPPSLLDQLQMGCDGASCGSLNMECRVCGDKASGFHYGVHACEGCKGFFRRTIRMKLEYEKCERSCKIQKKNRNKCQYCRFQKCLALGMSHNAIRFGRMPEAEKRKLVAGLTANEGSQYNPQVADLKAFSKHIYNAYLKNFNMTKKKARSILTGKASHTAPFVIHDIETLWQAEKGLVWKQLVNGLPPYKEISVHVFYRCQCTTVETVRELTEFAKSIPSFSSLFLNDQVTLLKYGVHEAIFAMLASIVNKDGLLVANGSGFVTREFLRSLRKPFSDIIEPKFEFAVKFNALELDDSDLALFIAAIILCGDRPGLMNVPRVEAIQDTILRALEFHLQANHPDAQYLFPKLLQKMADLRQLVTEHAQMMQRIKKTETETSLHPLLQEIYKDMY
# Chain of Vitamin D3 receptor (Homo sapiens) (P11473 whole entry, looked up): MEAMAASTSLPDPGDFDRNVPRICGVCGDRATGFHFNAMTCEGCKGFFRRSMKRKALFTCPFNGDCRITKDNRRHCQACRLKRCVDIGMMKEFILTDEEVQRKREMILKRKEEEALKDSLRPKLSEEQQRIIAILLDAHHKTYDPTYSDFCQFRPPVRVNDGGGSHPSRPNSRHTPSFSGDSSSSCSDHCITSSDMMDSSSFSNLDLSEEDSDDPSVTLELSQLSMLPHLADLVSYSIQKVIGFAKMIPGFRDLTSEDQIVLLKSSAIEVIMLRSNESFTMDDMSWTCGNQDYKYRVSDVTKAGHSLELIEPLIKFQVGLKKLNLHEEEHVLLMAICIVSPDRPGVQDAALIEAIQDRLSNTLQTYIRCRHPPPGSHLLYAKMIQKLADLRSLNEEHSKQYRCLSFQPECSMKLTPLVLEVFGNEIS
compound,measurement,setting,value
Oc1cc(Cl)c(Cl)c(Cl)c1,Potency,[1],31.6 µM (active)
same,Potency,[2],63.1 µM (active)
same,activation,[3],3.7% (inactive)
same,activation,[4],5.15% (inactive)
same,outcome,[5],inactive
same,Potency,[6],23.7 µM (active)
same,Potency,[7],33.5 µM (active)
Nc1cc(Cl)ccc1O,Potency,[8],> 92 µM (inactive)
same,Potency,[2],inactive
same,caspase-3 activation,[9],15.3% (inactive)
same,Potency,[10],inactive
same,Potency,[11],inactive
same,activation,[4],3.82% (inactive)
same,outcome,[12],inactive
same,outcome,[13],inactive
same,max response,[14],-44.8%
same,Potency,[6],10.6 µM (active)
same,Potency,[7],29.8 µM (active)
c1ccc(OCC2CO2)cc1 (stereo not given),Potency,[8],> 92 µM (inactive)
same,Potency,[1],inactive
same,Potency,[15],inactive
same,caspase-3 activation,[9],1.63% (inactive)
same,activation,[4],-7.97% (inactive)
same,outcome,[12],inactive
same,outcome,[5],inactive
same,outcome,[16],inactive
same,Potency,[6],inactive
same,Potency,[7],inactive
C=C(C)CCl,Potency,[15],inactive
same,caspase-3 activation,[9],-0.765% (inactive)
same,Potency,[10],inactive
same,Potency,[11],inactive
same,outcome,[17],inactive
same,activation,[3],-1.8% (inactive)
same,activation,[4],15.7% (inactive)
same,outcome,[12],inactive
same,outcome,[13],inactive
same,max response,[14],2.33%
same,outcome,[16],inactive
same,Potency,[6],inactive
same,Potency,[7],inactive
CCCCOC(C)=O,Potency,[1],inactive
same,Potency,[18],inactive
same,Potency,[2],inactive
same,Potency,[15],inactive
same,Potency,[10],inactive
same,Potency,[11],inactive
same,outcome,[17],inactive
same,activation,[3],1.21% (inactive)
same,outcome,[13],inactive
same,max response,[14],21.2%
same,Potency,[19],inactive
same,outcome,[16],inactive
same,Potency,[6],inactive
same,Potency,[7],inactive
c1ccc2c(c1)ccc1cc3c(ccc4ccccc43)cc12,Potency,[6],2.37 µM (active)
O=[N+]([O-])c1ccc(O)c([N+](=O)[O-])c1,Potency,[15],inactive
same,caspase-3 activation,[9],-6.84% (inactive)
same,Potency,[10],inactive
same,Potency,[19],inactive
same,outcome,[16],inactive
same,Potency,[6],66.8 µM (active)
same,Potency,[7],21.1 µM (active)
c1ccc2c(c1)-c1cccc3c1c-2cc1ccccc13,Potency,[10],inactive
same,Potency,[6],10.6 µM (active) and 6.11 µM (active)
S=c1[nH]c2ccccc2[nH]1,Potency,[8],> 92 µM (inactive)
same,Potency,[18],inactive
same,Potency,[2],inactive
same,Potency,[15],inactive
same,caspase-3 activation,[9],-0.402% (inactive)
same,activation,[4],-3.9% (inactive)
same,outcome,[12],inactive
same,Potency,[19],inactive
same,outcome,[16],inactive
same,Potency,[7],inactive
